According to PubChem BioAssay AID588 (National Center for Advancing Translational Sciences (NCATS), 2007):
Screen size: about 59,000 compounds; about 25 (0.04%) were called active. How the calls were made is not given here. The sample as a whole holds a higher share of actives than the screen did.

Test: qHTS Assay for Spectroscopic Profiling in Resorufin Spectral Region
Conditions: Compound fluorescence, resorufin region 547/598 nm, buffer; stronger effect = higher value
Source text: NIH Molecular Libraries Screening Centers Network [MLSCN] NIH Chemical Genomics Center [NCGC] […] Occasionally, the artifactual effect may originate from the compound#s own spectral or other biophysical properties which generally tend to track its assay concentration. Pre-screening/profiling the library with respect to the compounds# spectral properties should help one exclude false positives early on. While the most informative fluorescent profiling data set is obtained by performing a full excitation and emission scan of each well by using a monochromator-based plate reader, such an approach is practical only on a very limited scale as scanning each well requires long time. An alternative approach, applied here, is to perform plate reader scans using selected excitation and emission wavelength pairs to generate a multidimensional relational database that correlates compound concentration and the respective relative fluorescence intensity at a given wavelength set. A standard curve of resorufin present on each plate as six-point concentration series, was used to compute a normalized fluorescence response, termed dye-equivalent concentration, for each compound at each concentration.
NCGC Assay Protocol Summary: Buffer: 100 mM Tris buffer, pH 8.0 Dye standard plate: The wells in columns 1 through 4 of a Kalypsys polypropylene 1536-well compound plate were filled with standard solutions of fluorophore corresponding to the spectral region of interest. Solutions of resorufin were placed in the following wells: M1, N1: 3 mM, M2, N2: 300 uM, M3, N3: 30 uM, M4, N4: zero (DMSO), O1, P1: 3 uM, O2, P2: […], O3, P3: 300 nM, O4, P4: zero (DMSO). Assay Steps: Six uL of buffer were dispensed to 1536-well Greiner black plates. Compounds and dye standards (23 nL) were transferred via Kalypsys PinTool. The plates were incubated for 15 min at room temperature, and then read on ViewLux (Perkin-Elmer) High-throughput CCD imager using 547 nm and 598 nm excitation and emission filter set. Keywords: NIH Roadmap, MLSCN, MLI, MLSMR, qHTS, NCGC, Resorufin, Fluorescent Profiling.

Compound | max dye-equivalent concentration
COC(=O)c1ccc(Oc2nc(Nc3ccc(F)cc3)nc(N3CCCC3)n2)cc1 | inactive
O=C1CSC(=O)N1CCOCCN1C(=O)CSC1=O | inactive
C[N+]1(CCNC(=O)/C=N/O)CCCCC1 | inactive
COc1cc2[nH]c(=S)n(CCN3CCCCC3C)c(=O)c2cc1OC (configuration not stated) | inactive
Cc1ccc(S(=O)(=O)N2CCC(C(=O)N[C@@H](C)C(=O)NCCc3ccccc3)CC2)cc1 | inactive
COc1ccc(O)c(C(=O)c2cnc3onc(C(C)C)c3c2)c1 | inactive
Cc1ccnc(SCCn2c(Br)nc3c2c(=O)[nH]c(=O)n3C)n1 | inactive
CC(C)C(c1nnnn1C1CCCC1)N1CCN(c2ccccc2F)CC1 (configuration not stated) | inactive
CCCCC[C@H](O)CCCC(=O)O | inactive
Cc1ccc(S(=O)(=O)NCCN2CCOCC2)cc1C | inactive
COc1ccc(-n2c(SCC(=O)NCc3cccs3)nnc2-c2ccoc2C)cc1 | inactive
COc1ccccc1N(C(=O)Cn1nnc2ccccc21)C(C(=O)NCc1ccco1)c1ccc(C)o1 (configuration not stated) | inactive
OCCCNCc1ccccn1 | inactive
COCCn1c(=O)c(-c2cccc(F)c2)nc2cncnc21 | inactive
O=C(NCCCN1CCOCC1)c1cc(-c2ccc(Cl)cc2)on1 | inactive
Cn1c(SCc2c(F)cccc2Cl)nnc1-c1cnccn1 | inactive
Cc1ccccc1CSc1nnc(-c2cccnc2)n1N | inactive
Cc1cc(C)nc(NC2=NCC(=O)N2c2ccc(Cl)cc2)n1 | inactive
Cc1noc(NS(=O)(=O)c2ccc(N3CC(O)=C(c4ccccc4)C3=N)cc2)c1C | inactive
CC(C)C(NC(=O)c1cccc(S(=O)(=O)N2CCOCC2)c1)C(=O)NCCc1ccccn1 (configuration not stated) | inactive
Cc1ccccc1N1CCN(S(=O)(=O)C[C@@]23CC[C@H](C[C@H]2NC(=O)[C@@H](N)CCS(C)(=O)=O)C3(C)C)CC1 | inactive
Cc1c(-c2nn(C)c(=O)c3ccccc23)oc2ccc(F)cc2c1=O | inactive

Compound | max dye-equivalent concentration
O=C(O)C1OC(C(=O)O)C2C1C(F)(F)C2(F)F (configuration not stated) | inactive
Cc1cc(C)c(C)c(S(=O)(=O)Nc2ccc(O)cc2)c1C | inactive
Cn1c(SCC(=O)OC2CCCCC2)nnc1-c1ccc(S(=O)(=O)N2CCCC2)cc1 | inactive
CCC(=O)N1CCc2cc(S(=O)(=O)NC(C(=O)N3CCc4ccccc4C3)C(C)C)ccc21 (configuration not stated) | inactive
COc1ccc(-n2c(=O)c(-c3cn(C)c4ccccc34)nc3cnc(OC)nc32)cc1 | inactive
O=C(Nc1ccc(Cl)cn1)Nc1cccs1 | inactive
COc1ccc2c(CC(=O)Nc3nnc(C4CC4)s3)coc2c1 | inactive
COCCn1c(=O)c(-c2cccs2)nc2cnc(N3CCN(C)CC3)nc21 | inactive
CCS(=O)(=O)N1CCC(C(=O)N2CCN(c3ccccc3)CC2)CC1 | inactive
Cc1ccc(C)n1C(Cc1ccccc1)C(=O)O (configuration not stated) | inactive
CS(=O)(=O)Nc1cccc(-c2cncnc2Nc2ccccc2)c1 | inactive
CSc1ccc(-c2c(C#N)c(N)nc3c2c(C)nn3-c2ccccc2)cc1 | inactive
COCCNC(=O)c1snc2ccc(Cl)cc12 | inactive
O=C(CN1CCOCC1)Nc1ccc(NC(=O)CN2CCOCC2)c(Cl)c1 | inactive
CCCCn1c(SCc2ncc(-c3ccccc3)o2)nc2cc(S(N)(=O)=O)ccc21 | inactive
Cc1nn2c3cc(N4CCOCC4)ccc3nc2c2ccccc12 | inactive
O=c1c(-c2ccc(F)cc2)nc2cncnc2n1-c1ccccc1 | inactive
Cc1c(S(=O)(=O)O)ccc(N=Nc2c(O)c(C(=O)O)cc3ccccc23)c1Cl | inactive
Cc1ccc(-n2c(Cc3cccs3)nnc2SCC(=O)OC(C)C)cc1 | inactive
CNc1ncnc2ccc(-c3cccc(NS(C)(=O)=O)c3)cc12 | inactive
COCCn1c(=O)c(-c2ccc(OC)cc2)nc2cnc(Oc3cccc(Cl)c3)nc21 | inactive
CCOCCCN1C(=O)CN(C2CCCCC2)C(=O)C1c1ccc(OCC)c(OC)c1 (configuration not stated) | inactive

Compound | max dye-equivalent concentration
Cc1ccc(S(=O)(=O)N2CCOCC2)cc1C(=O)NCc1ccc(F)cc1 | inactive
O=C(Nc1cnccn1)c1cccnc1 | inactive
O=C(CCCN1C(=O)CCC1=O)Nc1ccc(Cl)c(C(F)(F)F)c1 | inactive
O=C(Nc1ccccc1)c1cccnc1Nc1ccccc1 | inactive
COc1ccc(CCNC(=O)c2ccc3c(c2)NC(=O)C(N2CCOCC2)S3)cc1OC (configuration not stated) | inactive
O=C(NCCCN1CCN(c2ccccc2F)CC1)C1CCC(=O)N1C1CCCCC1 (configuration not stated) | inactive
COc1ccc(CCn2c(NCCCN3CCOCC3)nc3c2c(=O)[nH]c(=O)n3C)cc1 | inactive
O=C(NCc1ccco1)c1cc2sccc2n1Cc1ccc(F)cc1 | inactive
COc1ccc(Cc2nnnn2CC(=O)O)cc1 | inactive
C[C@H](CCC(=O)NCC(=O)O)[C@H]1CC[C@H]2[C@H]3[C@@H](C[C@@H](O)[C@]12C)[C@]1(C)CC[C@H](O)C[C@@H]1C[C@@H]3O | inactive
CCOC(=O)c1c(C)[nH]c(C)c1C(=O)CSc1nc(N)cc(N)n1 | inactive
Fc1ccccc1CCNc1nnnn1-c1ccccc1 | inactive
COc1ncc2nc(-c3ccc(Cl)cc3)c(=O)n(C)c2n1 | inactive
COCCNC(=O)C(c1ccc(C)o1)N(Cc1cccs1)C(=O)c1snc(C(N)=O)c1N (configuration not stated) | inactive
CN1CCN2c3ccccc3Cc3ccccc3[C@@H]2C1 | inactive
O=C(Nc1cnn(Cc2ccc(Cl)cc2)c1)C1CCCC1 | inactive
CCOc1ccccc1-n1c(SCC(=O)NCc2ccco2)nnc1-c1ccncc1 | inactive
Cc1cc(C)c2[nH]c(=O)c(C(c3nnnn3Cc3ccc4c(c3)OCO4)N3CCCC3)cc2c1 (configuration not stated) | inactive
CCC(C)(C)n1nnnc1C(c1ccccc1OC)N1CCSCC1 (configuration not stated) | inactive
Cc1ccc(C(=O)NCC(=O)O)cc1S(=O)(=O)N1CCCCC1 | inactive
C[C@H]1O[C@@H](CC(=O)O)Cc2c1c(O)c1c(O)cc(-c3cc(=O)c4c(=O)c5c(c(=O)c=4c3=O)C[C@H](CC(=O)O)O[C@@H]5C)c(O)c1c2O | inactive
COc1ccc(S(=O)(=O)NC(CC(=O)NCc2ccccc2OC)c2ccco2)cc1 (configuration not stated) | inactive

Compound | max dye-equivalent concentration
Cc1cccc(-n2c(N)cc(=O)nc2SC(C)C(=O)NC2CCCCC2)c1 (configuration not stated) | inactive
CC(=O)OC(C(=O)NCCc1ccccc1)c1cccnc1 (configuration not stated) | inactive
COCCNc1ccnc(-c2cccc(NS(C)(=O)=O)c2)n1 | inactive
CC(C)(C)NC(=O)Cn1nnc(-c2ccccc2Cl)n1 | inactive
COc1ccccc1C1/C(=C(/O)c2ccc(OC(C)C)cc2)C(=O)C(=O)N1c1cc(C)on1 (configuration not stated) | inactive
Cn1c(=O)c(CCc2ccccc2)nc2cnc(Nc3ccccc3)nc21 | inactive
COc1ccccc1-c1nc(NCCNC(C)=O)c2ccccc2n1 | inactive
COc1ccccc1N1CCN(C(=O)c2c(-c3c(Cl)cccc3Cl)noc2C)CC1 | inactive
O=C1N=C(N2CCOCC2)CS1 | inactive
COCCn1c(=O)[nH]c2cc(C(=O)NCc3cccnc3)ccc2c1=O | inactive
C=CCn1c(SCC(=O)NC23CC4CC(CC(C4)C2)C3)nc(O)cc1=O | inactive
CO[C@@H]1/C=C\O[C@]2(C)Oc3c(C)c(O)c4c(O)c(c(CN(C)C)c(O)c4c3C2=O)NC(=O)/C(C)=C\C=C[C@@H](C)[C@@H](O)[C@H](C)[C@@H](O)[C@H](C)[C@H](OC(C)=O)[C@@H]1C | inactive
CCOC(=O)C1CCN(C(=O)CC2C(=O)N(Cc3ccccc3)C(C)c3nc4ccccc4n32)CC1 (configuration not stated) | inactive
Cc1ccc(NC(=O)CN2CCC3(O)CCCCC3C2c2ccc3c(c2)OCO3)c(C)c1 (configuration not stated) | inactive
CN(C)CCNC(=O)C(C(=O)c1ccccc1)n1ccccc1=O (configuration not stated) | inactive
CCC(=O)N(Cc1cc2cc(OC)ccc2[nH]c1=O)c1ccccc1C | inactive
O=C(CCCn1c(=O)oc2ccccc21)Nc1cccnc1 | inactive
CN(c1ccccc1)c1ccc(/C=c2\s/c(=C(/C#N)C(=O)C(C)(C)C)n(Cc3ccco3)c2=O)cc1 | 27 nM (active)
CC(c1nnc(SCC(=O)Nc2sccc2C#N)n1-c1ccc(Cl)cc1)N(C)C (configuration not stated) | inactive
Cn1c(-c2ccc(C(=O)c3ccccc3)s2)nc2ccccc21 | inactive
Cc1nc2cnc(Nc3ccccc3)nc2n(C[C@H]2CCCO2)c1=O | inactive
CC(C)(C)c1cc(C(=O)NCc2cccnc2)ccn1 | inactive

Compound | max dye-equivalent concentration
CCOc1ccc(NC(=O)CCS(=O)(=O)c2cccc3nsnc23)cc1 | inactive
O=C1[C@@H]2C(Cc3ccc(O)cc3)NC3(C(=O)Nc4ccc(F)cc43)[C@@H]2C(=O)N1c1ccc(F)cc1 (some centres not stated) | inactive
O=C(NC1CCCCC1)c1ccc2c(=O)n(CC3CCCO3)c(=O)[nH]c2c1 (configuration not stated) | inactive
C[C@@H]1C[C@H]2[C@@H]3C[C@H](F)C4=CC(=O)C=C[C@@]4(C)[C@]3(F)[C@H](O)C[C@]2(C)[C@@]1(O)C(=O)CO | inactive
COc1cccc2c(C)c(C(=O)O)[nH]c12 | inactive
O=c1[nH]nc(CSCc2ccccc2Cl)[nH]1 | inactive
Cc1ccc(C(C)C)c(OCc2nnc(SCC(=O)Nc3nccs3)n2C)c1 | inactive
Nc1nc2c(ncn2[C@H]2CC[C@@H](CO)O2)c(=O)n1C(=O)c1ccccc1 | inactive
CCOCCc1c(O)nc(SCC(=O)NCc2ccco2)[nH]c1=O | inactive
CC(CCO)Nc1nc2c([nH]1)c(=O)n(C)c(=O)n2C (configuration not stated) | inactive
CCOc1ccc(C(C)C)cc1S(=O)(=O)n1nc(C)cc1C | inactive
O=C(COc1ccc2c3c(c(=O)oc2c1)CCC3)NC1CCCCC1 | inactive
Nc1cc(=O)nc(SCc2ccccc2)n1Cc1ccco1 | inactive
O=c1[nH]c(=O)n([C@H]2C[C@H](O)[C@H](CO)O2)cc1Br | inactive
CN(C(=O)CSc1nnnn1-c1ccccc1)C1CCCCC1 | inactive
CCN(c1ccccc1)S(=O)(=O)c1cccc(C(=O)O)c1 | inactive
CCOC(=O)CSc1nc2c(sc(=S)n2CCc2ccccc2)c(=O)n1Cc1ccco1 | inactive
CC(=O)Nc1ccc(S(=O)(=O)Nc2ccc(N3CCOCC3)c(F)c2)cc1 | inactive
CCOc1c(OC)cc(C2C(C#N)=C(N)Oc3n[nH]c(-c4ccncc4)c32)cc1OC (configuration not stated) | inactive
